The structures appear in SMILES notation. The campaign covered roughly 69,000 compounds. About 420 (0.61%) showed an effect of 50% or more. Many of the other results were omitted from the sample, so strong results are more common in it than they were.

The experiment has as its target T1, Histidine--tRNA ligase (Leishmania infantum) (UniProt A4I591).
T1 sequence (whole entry): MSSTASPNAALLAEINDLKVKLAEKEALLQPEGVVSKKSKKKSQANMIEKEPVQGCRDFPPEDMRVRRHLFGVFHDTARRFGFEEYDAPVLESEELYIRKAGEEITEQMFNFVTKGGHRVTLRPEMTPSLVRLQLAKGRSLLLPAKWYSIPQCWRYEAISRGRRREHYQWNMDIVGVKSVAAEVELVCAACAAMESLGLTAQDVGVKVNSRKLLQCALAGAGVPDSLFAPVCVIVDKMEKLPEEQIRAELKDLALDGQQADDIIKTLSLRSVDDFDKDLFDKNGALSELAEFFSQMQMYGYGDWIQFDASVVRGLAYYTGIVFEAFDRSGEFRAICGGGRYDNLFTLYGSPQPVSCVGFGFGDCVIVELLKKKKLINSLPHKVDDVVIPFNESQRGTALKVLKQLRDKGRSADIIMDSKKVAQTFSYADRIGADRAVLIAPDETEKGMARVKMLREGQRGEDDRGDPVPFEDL
The experiment is described as follows: Leishmania infantum Histidine tRNA synthetase (LdHisRS). Format: functional. Details: scale not given: in the data most compounds retested in dose-response had high values. To be noted: 30 µM.
Regarding `Cc1cccc(CN2C[C@@H]3CN(C4CCOCC4)C[C@@H]3C2=O)c1`, the Percent Effect came to 19.7%.
The result for `c1ccc(-n2cc(CNCC3CCCN3c3cccnn3)cn2)cc1` (stereo unspecified) reads 21.9%; that for `NC(=O)C1=NC2=NS(=O)(=O)c3ccccc3N2N1Cc1ccccc1Cl`, 37.1%; that for `O=C(c1ccco1)N1C[C@@H]2OCCN(CCN3CCCC3)[C@@H]2C1`, 6.01%.
As for `CCn1nc2c(cc1=O)CN(c1ncnc3ccsc13)CC2`, the Percent Effect came to 58.6%.
Next, `O=C(CC1CCCC1)Nc1ccc(-n2cc(Br)cn2)nc1`: 10.5%; `CN(C)c1nc2c(c(N3CCc4c(c(CO)nn4C)C3)n1)CCNC2`: 11.4%; `O=S(=O)(c1cccnc1)N1C[C@@H]2CC[C@H](C1)N(Cc1ccccn1)C2`: 7.53%.
Next, `NC(=O)c1ccc(N2CCCCC2)c(NC(=O)c2ccc(F)cc2Cl)c1`: 65.6%.
Next, `CN(C)CCNC(=O)[C@H]1C[C@@H]2CN(C(=O)NC3CCCC3)C[C@H]1O2`: 8.62%.
In the case of `CCN1CC[C@@]2(C(=O)N3CCCC3)CCN(S(C)(=O)=O)CC[C@@H]12`, the Percent Effect came out at 21.4%.
The result for `Cn1cc(NS(=O)(=O)c2ccc(F)c(F)c2)ccc1=O` reads 47.3%; that for `COC[C@]12COC[C@H]1CN(Cc1ccc3c(c1)OCO3)C2`, 1.98%; that for `O=S(=O)(c1cccnc1)N1C[C@@H]2COC[C@]2(COCC2CC2)C1`, 1.75%.
Consider `Cc1ccc(N2C[C@H]3OCC[C@H]3[C@H](C(=O)NC3CCC3)C2)nn1`, for which the Percent Effect is 11.8%.
Next, `CCn1nc(C)c(CN(CCOC)C(=O)c2cnc(C)nc2O)c1C`: 20%; `Cc1ncsc1C(=O)N1CC[C@@H]2[C@@H](CC1)OCCN2c1cccnc1`: 10.5%; `Clc1cc(NCc2ccncc2)nc2[nH]ccc12`: 71.1%.
For `COc1cccn(Cc2nnc(-c3cccc(F)c3)o2)c1=O`, the Percent Effect came to 91.8%.
The result for `Cc1cccc(C(=O)N2C[C@@H]3CCN(c4cccnc4)C[C@@H]3C2)c1` reads 6.57%; that for `NC(=O)C1CCN(C(=O)Cc2cnc(-c3c(Cl)cccc3Cl)s2)CC1`, 12.1%.
Next, `CCn1nc2c(cc1=O)CN(CC(=O)Nc1cc(C(C)C)no1)CC2`: 21.2%; `Cc1ccc(N2CC[C@@H]3O[C@@H](c4ccncn4)C[C@H]3C2)nn1`: 16.2%.
`Cc1nc(CN2CCO[C@H]3CN(C(=O)c4cccn4C)C[C@H]32)cs1`: the Percent Effect came to 10.5%.
On to `CCn1nc2c(cc1=O)CN(CCCN1CCCC1=O)CC2`, for which the Percent Effect was found to be 30.7%.
Next, `COc1ncc(-c2c(C#N)c(N)nc3c2CCc2[nH]ccc2-3)cn1`: 95.7%; `CN(C)C(=O)[C@H]1C[C@H]2OCC[C@H]2N(Cc2ccc3c(c2)OCO3)C1`: 29.4%.
The result for `COCCN(C)C(=O)c1nc2c(s1)CCCN2C` reads 24.6%.
As to `Cc1cc(CN2CCCC2)cc(Oc2ccc3c(c2)CC(CN)O3)c1` (stereo unspecified), the Percent Effect amounted to 12.5%.
For the compound `COc1ncc(NS(=O)(=O)c2ccc(F)cc2F)cn1`, the Percent Effect was determined as 12.8%.
Next, `CCC[C@@H]1CN(C(=O)c2cc3ccccc3cc2O)C[C@H]1N(C)C`: 77.1%; `Cc1cc(CN2CCN(CC3CC3)[C@@H]3CS(=O)(=O)C[C@@H]32)cc(C)c1O`: 8.33%.
As to `Cn1nc2c(cc1=O)CN(Cc1nc(-c3ccoc3)no1)CC2`, the Percent Effect came out at 16%.
Regarding `O=C(NC[C@H]1OC[C@@H]2CCN(c3ccccn3)C[C@@H]21)c1ccco1`, the Percent Effect is -7.89%.
Take `CNC(=O)NC(=O)CN1CCN(CC2CC2)c2ccccc21`: the Percent Effect is 31.2%.
Take `CC(C(=O)Nc1ccnn1C(C)C)N1CCc2nn(C)c(=O)cc2C1` (stereo unspecified): the Percent Effect amounted to 25%.
The result for `CCc1cc(N[C@@H]2C[C@H]3CC[C@@H]2C3)n2nccc2n1` reads 25.7%.
Next, `CN1C(=O)[C@H]2CC[C@@H]1CN(C(=O)Nc1ccccc1C(F)(F)F)C2`: 7.84%.
The result for `Cc1cn2nc(N(C)C3CCCN(c4cccnn4)C3)sc2n1` (stereo unspecified) reads 65.5%; that for `CC1CCCN(Cc2coc(-c3cccc(F)c3)n2)C1` (stereo unspecified), 13.7%.
With `Cn1cc(NC(=O)CCc2ccsc2)ccc1=O`, the Percent Effect was 103%.
Next, `Cn1nc2c(cc1=O)CN(Cc1coc(-c3ccccc3)n1)CC2`: 44.7%.
For `CCCN(C(=O)COC)c1nc2c(s1)CCc1c-2cnn1C`, the Percent Effect is 80%.
Next, `CC(=O)N1CCN(C(=O)Nc2ccc(Cl)cc2)[C@H]2CS(=O)(=O)C[C@H]21`: 8.2%.
Take `Cc1nccn1-c1nccnc1C1CCCN(C2CCCC2)C1` (stereo unspecified): the Percent Effect was -4.2%.
Turning to `CCc1nc(CN2CCOC(CNc3cccnn3)C2)cs1` (stereo unspecified), the Percent Effect stood at 24.6%.
The result for `Cc1ccc(C)c(CC(=O)Nc2cccc(C(=O)N(C)C)n2)c1` reads 17.1%; that for `COc1ccc(-n2cc(CCO)cn2)cc1C(N)=O`, 34.2%; that for `O=C(NCCNc1ncccn1)c1ccc(Br)cc1`, 18.4%.
For `O=C(NC1CC1)[C@@H]1CCO[C@@H]2CCN(CCc3ccccc3)C[C@@H]21`, the Percent Effect is 15.1%.
On to `COc1cc(N2CC[C@@H]3O[C@@H](c4ccncn4)C[C@H]3C2)ncn1`, for which the Percent Effect came out at 14.5%.
Take `O=C1N(CC2CC2)CCC12CCN(c1ncccn1)CC2`: the Percent Effect came to 24.4%.
The result for `COC[C@@]12CCO[C@@H]1CCN(C(=O)Cc1cccc(F)c1)C2` reads 19.4%.
The result for `Cc1ncnc(N2CCCN(c3nc4ccccc4s3)CC2)c1C` reads 25.7%; that for `COCCn1cc(NC(=O)NC(C)CCc2ccccc2)ccc1=O` (stereo unspecified), 98.3%; that for `Cc1cc(N2CCC(O)CC2)nc(C2CCCN2C)n1` (stereo unspecified), 54.9%.
